This is a sample that favours compounds with a hit; in the whole collection about 2.2% have one here.
PolyA inh = yeast polyadenylation inhibition; S. cerevisiae SKY197-pL101 polyadenylation reporter, beta-gal luminescence; efflux-impaired pdr1/pdr3 knockout yeast; score 100 = 6 SD above DMSO; activity score, % at 12 µM; 0.02% of 300,000 active; AID 1875;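 active = lowest replicate activity score at least 50, where 100 means six control SD above control mean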;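 note: yeast exposed to compound for 9 h at 30 °C; higher score means more reporter readthrough which indicates perturbed polyadenylation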
NALP1 yeast inh = inhibitors of NALP1 inflammasome in yeast; S. cerevisiae NALP1/ASC/caspase-1 growth, X-gal OD620, 72 h; AID 2071; inhibition, % at 10 µM; 0.61% of 280,000 active; in the data active = inhibition mostly above about 24%, no sharp cut-off; inactive = mostly below about 32%
ZTA counter = counter-screen for EBNA-1 inhibitors: inhibitors of Epstein-Barr virus ZTA; ZTA-DNA binding, fluorescence polarization; inhibition, % at 11 µM; 0.15% of 320,000 active; AID 2234; in the data active = inhibition above about 33%
Target sequence (P03206 whole entry, looked up): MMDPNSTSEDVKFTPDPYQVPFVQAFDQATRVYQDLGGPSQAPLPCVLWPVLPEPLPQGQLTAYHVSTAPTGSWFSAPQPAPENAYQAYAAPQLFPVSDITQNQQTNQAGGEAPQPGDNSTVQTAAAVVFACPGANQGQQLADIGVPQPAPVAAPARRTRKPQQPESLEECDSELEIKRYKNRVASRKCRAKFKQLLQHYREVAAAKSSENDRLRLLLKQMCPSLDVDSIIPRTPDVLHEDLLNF
EBNA-1 inh = blocks EBNA-1 binding to DNA; EBNA-1 DNA binding, fluorescence polarization; inhibition, % at 14.8 µM; 0.34% of 300,000 active; in the data active = inhibition above about 28%
dFosB activator = enhances mouse delta FosB homodimer DNA binding. purified delta FosB, TAMRA-CDK5 oligo fluorescence polarization; percent of positive-control signal above neutral wells. activation, % at 25 µM. 0.99% of 340,000 active;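 active = mean activation above about 17%, with every replicate also reaching it, limit read from the data, passing the limit was not always enough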
Target sequence (P13346 whole entry, looked up): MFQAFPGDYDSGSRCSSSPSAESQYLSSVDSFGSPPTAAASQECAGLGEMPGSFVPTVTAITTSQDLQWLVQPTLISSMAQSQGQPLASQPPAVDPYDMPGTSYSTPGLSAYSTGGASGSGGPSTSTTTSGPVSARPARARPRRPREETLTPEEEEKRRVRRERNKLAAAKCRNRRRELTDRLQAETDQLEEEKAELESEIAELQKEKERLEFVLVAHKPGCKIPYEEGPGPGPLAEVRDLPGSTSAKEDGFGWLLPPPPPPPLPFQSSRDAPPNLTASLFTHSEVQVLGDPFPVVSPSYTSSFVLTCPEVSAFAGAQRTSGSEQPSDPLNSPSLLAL
NALP3 yeast inh = NALP3 inhibition in yeast | Yeast reconstituted NLRP3/ASC/caspase-1, beta-gal luminescence, 24 h | inhibition, % at 10 µM | 0.39% of 330,000 active | AID 2825;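 active = inhibition of 50% or more; inactive = inhibition below 50%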;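 note: plate controls were induced DMSO wells for no effect and uninduced yeast grown without galactose for full effect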
EBNA-1 inh conf = EBNA-1 (EBV) inhibition, confirmation. shares compounds with EBNA-1 inh. Recombinant EBNA-1 DBD, Cy5-DNA fluorescence polarization. inhibition, % at 14.8 µM. 35% of 830 active. AID 2292;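 active = mean inhibition across replicates above a set limit taken from the earlier primary screen, cut at about 28% in these data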;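 note: plate controls were EBNA-1 protein with DMSO for no effect and wells lacking EBNA-1 for full effect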
ZTA DNA inh trip = blocks Epstein-Barr virus ZTA in triplicate, EBNA-1 counter-screen; inhibition, % at 11.1 µM; Zta-ZRE DNA binding, Cy5 fluorescence polarization; 830 tested, under 10 active; shares compounds with EBNA-1 inh;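 active = mean inhibition over triplicates above a set limit taken from the primary EBNA-1 screen, cut at about 37% in these data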;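 note: purified full length Zta protein with Cy5 labeled ZRE DNA probe; 0% = Zta with DMSO and 100% = wells lacking Zta protein; inhibitors lower polarization by freeing the labeled DNA probe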
An asterisk follows results filed as active; · = no result given; + = active, no number.

SMILES	PolyA inh	NALP1 yeast inh	ZTA counter	EBNA-1 inh	dFosB activator	NALP3 yeast inh	EBNA-1 inh conf	ZTA DNA inh trip
O=C(c1ccc2c(=O)n(Cc3ccco3)c(=S)[nH]c2c1)N1CCN(c2ccccc2)CC1	·	10	-27	40*	-1	14	-1	-1
CCCNC(=O)c1ccc2c(=O)c(O)c(-c3ccc(OC)cc3)[nH]c2c1	-7	-6	4	32*	-1	6	-6	7
Cn1c(=O)n(C)c2cc(/C=C3/NC(=O)N(Cc4ccccc4)C3=O)ccc21	-12	6	-7	134*	-13	6	113*	1
Cc1nc(C(=O)NNC(=O)c2c(-c3c(Cl)cccc3Cl)noc2C)cs1	4	·	-17	1	-2	8	·	·
CCOC(=O)Cc1csc(NC(=O)CSc2nc(N)c3c(C)c(C)sc3n2)n1	21	21	3	169*	4	-3	7	5
COc1ccccc1Nc1ncc(C(=O)Nc2ccc(OC)c(OC)c2)c2ccccc12	-2	32	1	80*	-8	-2	55*	4
CCOc1ccc(OCCC(=O)N(CC(C)C)c2c(N)n(Cc3ccccc3)c(=O)[nH]c2=O)cc1	·	·	·	·	0	·	·	·
CCCCC1CCC(C(=O)N(CCCC)c2c(N)n(CCCC)c(=O)[nH]c2=O)CC1 (centres undefined)	-3	5	4	-4	-7	11	·	·
O=C1CCNCCN1[C@H](CO)c1ccccc1	-14	9	8	8	5	9	·	·
COc1ccc(NC(=O)c2cccc(NC(=O)c3ccccc3)c2)cc1	6	5	-13	68*	-5	23	-5	-4
Cc1ccc(-n2c(N)c(C(=O)Nc3ccccc3F)sc2=S)cc1C	-5	3	6	23	-8	2	·	·
COc1ccc(S(=O)(=O)NNC(=O)c2cc3c4ccccc4n(C)c3s2)cc1	18	16	-8	32*	16	27	18	3
CC(OC(=O)CCCC(=O)Nc1ccc(F)cc1)C(=O)c1ccccc1 (centres undefined)	1	-7	1	7	-10	21	·	·
C#CCOCCOCCOCCNc1nc(N2CCN(C(=O)[C@H]([C@@H](C)CC)n3cc([C@@H](N)Cc4ccc(O)cc4)nn3)CC2)nc(N2CCN(C(=O)[C@H](Cc3cc4ccccc4[nH]3)n3cc([C@@H](N)C(C)CC)nn3)CC2)n1 (some centres undefined)	-5	-1	-11	3	·	11	·	·
O=C(c1ccccc1F)N1CCN(S(=O)(=O)c2ccc(S(=O)(=O)N3CCCCCC3)cc2)CC1	2	·	3	31*	3	-8	33*	-6
Nc1c(C(=O)Nc2ccc3c(c2)OCCO3)nnn1Cc1cccc(Cl)c1	13	·	12	54*	-1	15	108*	4
Cc1ccc(NC(=O)Cn2cc(C(=O)C3CC3)c3ccccc32)c(C)c1	-11	-13	11	-2	-6	9	·	·
CC(=O)Nc1cccc(NC(=S)Nc2cccc(Cl)c2C)c1	-4	6	4	-7	-4	6	·	·
O=C(CSc1nc2c(c(=O)n1-c1ccc(Cl)cc1)SCC2)Nc1nccs1	·	14	9	-1	2	·	·	·
Cc1ccc(C(=O)CSc2nnc(-c3c[nH]c4ccccc34)o2)cc1	-4	32	-1	29*	15	4	-8	-1
COC(=O)c1ccc(NC(=O)Cn2nc(-c3ccncc3)nc2SCC(=O)Nc2nccs2)cc1	8	1	-17	52*	-4	4	35*	-14
Cc1ccc(NC(=O)CNC(=O)Cn2cnc3sc(C)c(C)c3c2=O)cc1F	-2	4	-12	0	7	12	·	·
O=C(NN=Cc1ccccc1)C(Oc1ccccc1)c1ccccc1 (centres undefined)	·	·	·	·	-8	·	·	·
O=C(Cc1ccc(F)cc1)Nc1nnc(-c2ccc(F)cc2)o1	-5	14	-14	-8	9	-6	·	·
O=C1[C@@H](Oc2ccccc2)[C@@H](c2ccccc2)N1c1ccccc1	·	·	·	·	-1	·	·	·
SMILES	PolyA inh	NALP1 yeast inh	ZTA counter	EBNA-1 inh	dFosB activator	NALP3 yeast inh	EBNA-1 inh conf	ZTA DNA inh trip
Cc1cc(N2CCN(CC(O)C(F)(F)F)CC2)c2ccccc2n1 (centres undefined)	5	12	13	+	3	-15	-2	-13
Nc1nc(-c2ccc3c(c2)CCCC3)cs1	·	22	-17	53*	-16	24	7	-6
CCc1cccc(CC)c1NC(=O)COC(=O)/C(C#N)=C/c1ccc(OC)cc1	-11	13	20	46*	-2	21	15	7
CCc1noc(C)c1C(=O)Nc1nc(-c2ccc(F)cc2)c(C)s1	-17	6	3	-12	-6	13	·	·
CCN(CC)S(=O)(=O)c1ccc(OC)c(NC(=O)c2ccc(-n3cncn3)c([N+](=O)[O-])c2)c1	8	·	-9	8	-9	18	·	·
O=C(CSC(=S)N1CCCCC1)Nc1nc(-c2ccccc2)c(-c2ccccc2)o1	-12	5	26	36*	-13	-50	6	-1
O=C(CSc1ccc(-c2ccccc2)nn1)c1ccccc1	-14	9	-5	40*	-12	-28	-12	-5
NNc1nc(Nc2ccccc2)nc(N2CCCCC2)n1	-4	-4	14	7	6	12	·	·
O=C(CCC(=O)Nc1ccc(Br)cc1)N/N=C/c1ccc(F)cc1	-2	1	13	34*	-3	5	19	12
O=c1c2ccccc2nnn1CSc1nnc(Nc2ccccc2)s1	-5	8	5	36*	9	10	13	16
CC(=O)N1c2ccc(S(=O)(=O)NCC3CCC(C(=O)NC4CCCCC4)CC3)cc2CC1C (centres undefined)	2	8	3	41*	2	11	-5	-6
Cc1cc(C)n(-c2ccc(C(=O)OCC(=O)NC(c3ccccc3)c3ccccc3)cc2)n1	4	22	19	32*	-3	5	26	2
Cc1ccc(NC(=O)c2ccccc2)cc1OC(=O)c1ccccc1	-5	-3	12	7	-12	39	·	·
CC(NC(=O)COc1ccccc1)C(=O)NCc1ccccc1Cl (centres undefined)	·	·	·	·	-3	9	·	·
CC(=O)CSc1nnc(-c2ccc(S(=O)(=O)N3CCCC3)cc2)n1C	-5	-1	-10	-9	-7	20	·	·
CCn1c(SCC(=O)c2c[nH]c3ccccc23)nnc1-c1cccs1	8	·	-3	30*	2	11	23	12

Screening data as filed in PubChem BioAssay.
